For part of these data: Entries with a potency or affinity are not part of this list.
Assays:
Staphylococcus aureus = assay: Antibacterial activity against Staphylococcus aureus MRSA ATCC 43300 (CO-ADD:GP_020); MIC in CAMBH media using NBS plates, by Resazurin F(560/590); format: functional; conditions: Concentration 20 uM, ASSAY_TEST Inhibition of Bacterial Growth, detection method Resazurin, Fluorescence (ex560/em590), MEDIA CAMHB, plate type 384well, CORNING #3640, time 18 hr
Acinetobacter baumannii = assay: Antibacterial activity against Acinetobacter baumannii ATCC 19606 (CO-ADD:GN_034); MIC in CAMBH media using NBS plates, by Resazurin F(560/590); format: functional; conditions: Concentration 20 uM, ASSAY_TEST Inhibition of Bacterial Growth, detection method Resazurin, Fluorescence (ex560/em590), MEDIA CAMHB, plate type 384well, CORNING #3640, time 18 hr
Escherichia coli = assay: Antibacterial activity against Escherichia coli ATCC 25922 (CO-ADD:GN_001); MIC in CAMBH media using NBS plates, by Resazurin F(560/590); format: functional; conditions: Concentration 20 uM, ASSAY_TEST Inhibition of Bacterial Growth, detection method Resazurin, Fluorescence (ex560/em590), MEDIA CAMHB, plate type 384well, CORNING #3640, time 18 hr
Klebsiella pneumoniae = conditions: Concentration 20 uM; ASSAY_TEST Inhibition of Bacterial Growth; detection method Absorption (OD600); MEDIA CAMHB; plate type 384well; NBS; CORNING #3640; time 18 hr
Candida albicans = conditions: 20 µM
Cryptococcus neoformans = conditions: Concentration 20 uM; ASSAY_TEST Inhibition of Fungal Growth; detection method Resazurin; Absorption (OD600-OD570); plate type 384well; NBS; CORNING #3640

SMILES	Inhibition (Staphylococcus aureus)	Inhibition (Acinetobacter baumannii)	Inhibition (Escherichia coli)	Inhibition (Klebsiella pneumoniae)	Inhibition (Candida albicans)	Inhibition (Cryptococcus neoformans)
C/C(=N\O)[C@H]1CC[C@H]2[C@@H]3CC[C@@H]4C/C(=N/O)CC[C@]4(C)[C@H]3[C@@](C)(O)C[C@]12C	13.92%	2.13%	6.69%	4.28%	2.6%	-11.49%
O=C(Nc1ccc(Oc2ccc(NC(=O)Nc3ccccc3Cl)cc2)cc1)Nc1ccccc1Cl	19.6%	-10.42%	14.43%	12.03%	16%	6.13%
N#Cc1ncc(Cl)c2ccccc12	-8.29%	-4.37%	-2.85%	7.91%	0.23%	-7.62%
C1CCc2nc3c(nc2C1)CCCC3	13.53%	-4.6%	11.61%	13.7%	1.61%	-2.79%
COc1cc(C2NC(=O)C(C#N)=C(Nc3cccc(C)c3)S2)ccc1O (stereo not given)	16.64%	5.33%	14.44%	11.49%	1.94%	-8.18%
O=P(O)(O)c1cc(-c2ccccc2)oc1-c1ccccc1	-4.92%	9.92%	13.72%	15.02%	5.26%	-17.53%
OC(COc1cccc2ccccc12)CN1CCN(c2ccccc2Cl)CC1 (stereo not given)	-4.97%	8.91%	-13.55%	3.22%	3.81%	-4.59%
N#CCCCCN1CCCC1	4.35%	-8.73%	3.27%	18.95%	-1.32%	-2.95%
CCCOc1ccc(-c2nc(-c3ccc(N)cc3)cs2)cc1	6.42%	13.93%	2.89%	4.45%	5.55%	-3.2%
COc1ccc(NC(=O)N2CCN(C(=O)Nc3ccc(OC)cc3)CC2)cc1	0.79%	9.56%	-5.74%	5.35%	-1.52%	3.31%
CCCSc1nc2c(c(=O)n(C)c(=O)n2C)n1C	3.15%	-8.65%	0.8%	7.42%	2.63%	-7.02%
Nc1cc([N+](=O)[O-])ccc1Nc1ccc(O)cc1	-9.75%	-11.21%	0.26%	0.39%	3.23%	-0.22%
CCOC(=O)C1(C#N)C(=O)CS/C1=N/c1ccccc1Cl (stereo not given)	19.69%	6.45%	0.68%	8.87%	1.9%	-13.01%
CC(=O)Nc1ccc(OC(=O)Oc2ccc(NC(C)=O)cc2)cc1	37.09%	-4.35%	7.78%	22.87%	5.36%	-3.28%
O=c1cc(-c2ccccc2)[nH]c2cc(-c3ccco3)nn12	0.84%	-12.67%	11.9%	14.24%	-0.13%	-17.18%
c1ccc(-c2nc(-c3nccc4ccccc34)oc2-c2ccccc2)cc1	-13.7%	-4.32%	-16.8%	-4.05%	15.1%	12.09%
N#C/C(=C\c1ccc(C#N)cc1)C(=O)c1ccccc1	-10.06%	-6.48%	6.05%	15.1%	8.77%	-10.85%
C=CCOc1ccc(S(C)(=O)=O)cc1	-0.52%	-11.44%	7.79%	4.92%	1.73%	-10.45%
CC(=O)O.N=c1ccn2c(n1)OC1C(O)C(CO)OC12 (stereo not given)	0.21%	-10.07%	8.11%	17.17%	-0.52%	-12.02%
COc1ccc(/C(C#N)=C/c2cccnc2)cc1	17.02%	-13.68%	11.08%	6.19%	11.3%	-16.52%
Nc1ccc(-c2nc3nc(N)nc(N)c3nc2-c2ccc(N)cc2)cc1	11.99%	-8.41%	-0.05%	5.53%	0.39%	-7.52%
S=C(Nc1ccccc1)c1ccccn1	3.41%	-5.82%	1.02%	19.37%	25.9%	-3.26%
Cc1ccc(NC(=O)Nc2ccccc2C(N)=O)cc1	-6.86%	-15.18%	6.22%	4.47%	1.66%	-13.76%
Cc1nc(C(N)=O)nc2ccccc12	17.26%	-10.29%	6.82%	15.63%	0.61%	1.62%
CC(=O)CC[N+](C)(C)C.[I-]	1.22%	-9.05%	1.86%	4.32%	4.03%	-9.72%

SMILES	Inhibition (Staphylococcus aureus)	Inhibition (Acinetobacter baumannii)	Inhibition (Escherichia coli)	Inhibition (Klebsiella pneumoniae)	Inhibition (Candida albicans)	Inhibition (Cryptococcus neoformans)
COC1OC(O)C(NC(=O)C(F)(F)F)CC1O (stereo not given)	15.69%	9.13%	5.88%	16.01%	3.69%	-8.11%
Cc1ccc(S(=O)(=O)N2CC=C(N)N2)cc1	16.25%	-10.87%	9.9%	8.77%	-1.38%	-12.82%
S=C1N(c2ccccc2)CN(C2CCCCC2)CN1c1ccccc1	0.84%	12.71%	-2.84%	1.62%	3.07%	-5.37%
O=C(/C=C/c1ccc(Cl)s1)c1ccc(Cl)s1	14.77%	5.48%	-1.03%	0.02%	4.39%	-6.98%
COCC(=O)OC1CCn2c1nc1c2C(=O)C(C)=C(NC(C)=O)C1=O (stereo not given)	9.15%	12.44%	-2.53%	8.02%	-3.01%	-13.92%
C=C(C)C/N=C/C1(C)CCC(C)=CO1 (stereo not given)	-0.35%	0.87%	-9.37%	5.17%	1.63%	19.3%
Cc1nc(O)c2c3c(sc2n1)CCCC3	1.78%	-6.79%	6.4%	-0.52%	-0.04%	-11.89%
CSc1cccc(NC(=O)OC2CCCCCCCCCCC2)c1	23.58%	6.29%	14.03%	20.05%	2.81%	-2.07%
Cc1ccc2nc(Cl)cc(=O)n2c1	3.79%	-0.85%	-11.05%	5.29%	1.34%	9.92%
COc1cc(C(O)c2nc3ccccc3s2)cc(OC)c1OC (stereo not given)	9.75%	-15.16%	6.66%	12.12%	9.5%	-12.06%
COc1cccc(/C=C/c2nccc3ccccc23)c1OC	13.01%	1.37%	11.96%	0.37%	0.68%	-13.37%
CCSc1nc(C)cc(S)n1	8.56%	-11.79%	13.36%	13.31%	25.2%	-6%
CC(C)(C)c1ccc(C(=O)Nc2ccc(S(N)(=O)=O)cc2)cc1	29.14%	5.57%	7.06%	7.59%	2.9%	-15.62%
Nc1n[nH]c(Nc2ccccc2)n1	19.31%	2.24%	12.19%	2.99%	-0.65%	-7.66%
COc1cc(Cl)c(CC(=O)c2c[nH]c3ccccc23)cc1OC	-6.42%	2.77%	-1.53%	5.86%	3.17%	-1.97%
Cc1cccn2c(S)nnc12	10.19%	-5.53%	13.03%	17.76%	5.89%	-6.48%
Cc1cnc2cc(Cl)ccc2c1SCC(=O)O	2.5%	10.23%	1.72%	11.14%	11.6%	-9.96%
CCOC(=O)CCC1(C(=O)OC)C(=O)CCCCC/C=C/1C(=O)OC (stereo not given)	9.69%	9.62%	-17.88%	8.19%	7.46%	18.91%
CCCCCOc1ccc(N2C(=O)C(C)CNC2=S)cc1 (stereo not given)	15.96%	8.82%	2.34%	9.59%	-1.3%	-8.51%
CC1=CC(=O)CC(C)(C)C1(O)/C=C/C(C)=C/C(=O)O (stereo not given)	-9.32%	-14.23%	1.66%	3.67%	5.51%	-3.67%
Nc1ccc(Br)cc1Br	10.2%	5.55%	2.13%	7.43%	6.15%	-7%
Nc1n[nH]c(-c2ccccc2)n1	11.8%	-13.69%	16.83%	8.63%	-1.64%	-8.71%
COc1ccc2c(c1)CCCN2C(=N)Nc1ccc(Cl)cc1	-10.2%	2.99%	-14.68%	7.66%	3.95%	6.87%
O=C(c1ccccc1)c1ccc[nH]1	-0.8%	-3.74%	-15.34%	11.78%	2.09%	18.91%
CSC1=NC=C(C#N)C2=NC(c3ccc(Cl)cc3)NN12 (stereo not given)	-1.38%	5.14%	-2.57%	11.21%	1.44%	39.9%
